This note sets out measurements from PubChem BioAssay.

Results filed as inconclusive are left out. The source made the active and inactive calls.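 The calls were made as follows, unless noted: active = viability at or below 30% in both replicate assays; inconclusive = viability at or below 30% in just one of the two assays; inactive = the rest.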

Assay [1] is described as follows: Her2 expression decrease, cell viability multiplex – SKBR3 breast tumor cells, AlphaScreen, ATP viability, primary screen (AID 461;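 active = Her2 level under about 52% in both replicate screens, with viability over 70% of control, limit read from the data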;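 as to Her2 level: lower value means less Her2 protein in the cells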;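 as to viability: percent of carrier control wells set as 100% viability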). The settings on record: SKBR3 Her2 protein level, 18-24 h, measured here: SKBR3 viability, ATP luminescence, at 10 µM.
Assay [2] deals with Receptor tyrosine-protein kinase erbB-2 (Homo sapiens) (UniProt P04626). Described as above. The conditions noted are these: 18-24 h, at 10 µM, stronger effect = lower value.
Chain of Receptor tyrosine-protein kinase erbB-2 (Homo sapiens) (P04626 whole entry, looked up): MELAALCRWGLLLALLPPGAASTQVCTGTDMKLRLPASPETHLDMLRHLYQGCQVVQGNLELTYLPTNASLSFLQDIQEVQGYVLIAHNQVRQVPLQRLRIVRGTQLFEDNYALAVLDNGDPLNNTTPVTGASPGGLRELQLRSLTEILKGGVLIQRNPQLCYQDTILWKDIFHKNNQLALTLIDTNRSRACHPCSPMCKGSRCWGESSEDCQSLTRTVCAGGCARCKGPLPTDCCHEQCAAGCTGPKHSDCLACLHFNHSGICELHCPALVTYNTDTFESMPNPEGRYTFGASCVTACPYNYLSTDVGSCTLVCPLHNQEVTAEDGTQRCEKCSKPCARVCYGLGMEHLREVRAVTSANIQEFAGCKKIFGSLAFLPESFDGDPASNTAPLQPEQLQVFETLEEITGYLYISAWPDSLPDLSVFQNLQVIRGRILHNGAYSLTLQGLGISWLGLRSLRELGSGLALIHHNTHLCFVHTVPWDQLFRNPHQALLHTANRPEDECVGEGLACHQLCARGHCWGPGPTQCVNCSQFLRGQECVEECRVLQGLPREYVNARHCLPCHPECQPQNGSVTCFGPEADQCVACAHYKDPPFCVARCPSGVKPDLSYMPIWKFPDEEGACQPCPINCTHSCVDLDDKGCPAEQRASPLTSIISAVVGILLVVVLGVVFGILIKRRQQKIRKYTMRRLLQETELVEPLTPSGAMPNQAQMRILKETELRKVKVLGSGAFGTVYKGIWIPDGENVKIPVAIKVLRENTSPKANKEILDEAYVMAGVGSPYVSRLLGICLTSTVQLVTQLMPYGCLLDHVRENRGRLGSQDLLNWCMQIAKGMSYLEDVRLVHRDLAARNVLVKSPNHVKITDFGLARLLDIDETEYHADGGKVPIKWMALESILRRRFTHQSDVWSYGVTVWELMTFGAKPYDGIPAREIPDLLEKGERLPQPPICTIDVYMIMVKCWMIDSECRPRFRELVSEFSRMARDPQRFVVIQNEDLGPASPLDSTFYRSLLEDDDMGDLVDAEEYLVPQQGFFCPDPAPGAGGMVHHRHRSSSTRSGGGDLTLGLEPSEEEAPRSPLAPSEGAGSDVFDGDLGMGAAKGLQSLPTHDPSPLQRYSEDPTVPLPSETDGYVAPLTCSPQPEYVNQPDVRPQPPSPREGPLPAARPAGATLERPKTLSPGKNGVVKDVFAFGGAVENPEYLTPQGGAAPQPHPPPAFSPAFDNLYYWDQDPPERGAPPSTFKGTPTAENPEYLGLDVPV
Assay [3] is described as follows: reduced viability of SK-BR-3 breast cancer cells – cell-based, 24 h, human, pilot screen (AID 572;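 active = viability at or below 10% of carrier control in both of two separate runs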;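 also: compound exposure lasted between 18 and 24 h rather than exactly 24 h; 100% = carrier-treated control wells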). The settings on record: SK-BR-3 viability, CellTiter-Glo luminescence, at 10 µM, stronger effect = lower value. Background: In ATP-based viability assays light output follows the ATP content of the culture.
Assay [4] in a line: HUVEC growth inhibition – cell-based, human, primary screen (AID 575).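 Also: 100% = median of untreated cell wells with 0.1% DMSO on each plate.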 The settings on record: HUVEC proliferation, CellTiter-Glo luminescence, 72 h; at 10 µM; stronger effect = lower value.
Assay [5] can be described thus: H69AR cell proliferation blockers – human, duplicate replicates, primary screen (AID 580;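 active = viability at or under a set limit in both replicates, limit being median viability minus 3 SD, cut at about 48% in these data, passing the limit was not always enough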;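 also: 100% = mean luminescence of untreated wells and 0% = no signal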). The conditions noted are these: H69AR lung tumor cells viability, ATP luminescence, 72 h; at 10 µM; stronger effect = lower value.
A short description of assay [6]: MRP1 drug-resistance reversers in H69AR cells – cell-based, doxorubicin co-treatment, pilot screen (AID 601;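 active = viability loss from added drug above about 55%, and viability with drug at most 40%, in both replicates, limit read from the data, passing the limit was not always enough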). The conditions noted are these: CellTiter-Glo, 72 h, at 10 µM; for differential viability (reversal): stronger effect = higher value.
A short description of assay [7]: yeast transport mutant growth inhibition pilot in 384-well plates, post-Golgi transport modulator project (AID 636; in the data active = inhibition above about 31%). The settings on record: absorbance 615 nm, about 18 h, stronger effect = higher value.
A short description of assay [8]: growth suppression of yeast trafficking mutant, preliminary HTS, modulators of trafficking downstream of Golgi apparatus project, 1536-format plate, OD 615 nm (AID 637; in the data active = inhibition above about 30%). The settings on record: yeast transport mutant growth, absorbance 615 nm, 18 h; stronger effect = higher value.
Assay [9] in a line: S. cerevisiae growth inhibition in permissive medium (OD615), pilot counter-assay for S. cerevisiae lifespan shortening project, permissive growth control (AID 705;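 active = growth inhibition above 25% in both replicates, a cutoff set 3 SD above the mean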). The conditions noted are these: OD615, 24 h, at 10 µM, stronger effect = higher value.
Assay [10] can be described thus: S. cerevisiae growth inhibition in restrictive medium, OD615, pilot screen, restrictive growth control, yeast lifespan reduction project (AID 706;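 active = growth inhibition above a set limit, 3 SD over mean compound inhibition, in both replicates, cut at about 43% in these data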;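 also: modified DeaD lifespan yeast strain shifted to restrictive glucose medium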). The conditions noted are these: OD615, 48 h, at 10 µM, stronger effect = higher value.
Assay [11] in a line: doxorubicin toxicity protection in MRP-1 cells – H69AR cells, CellTiter-Glo, duplicate, MRP-1 activator project, pilot screen (AID 807;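 active = viability increase at or above a cutoff of the median across tested compounds plus 3 SD, cut at about 8.5% in these data, passing the limit was not always enough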;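 also: compound pretreatment 18-22 h then 72 h combined with doxorubicin; 0% = doxorubicin alone and 100% = vehicle without doxorubicin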). The conditions noted are these: H69AR viability with doxorubicin, CellTiter-Glo luminescence; at 10 µM; stronger effect = higher value.
A short description of assay [12]: viability of HCT116 without oncogenic beta-catenin – human colon tumor cells, pilot screen (AID 823;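 active = cell viability at or below a set limit in both duplicate runs, the limit being the all-compound median minus 4 SD, cut at about 23% in these data, passing the limit was not always enough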;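 also: 0% = wells killed by 20 µM Hyamine and 100% = untreated DMSO cell wells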). The settings on record: HCT116 beta-catenin knockout viability, CellTiter-Glo, 60 h; at 10 µM; stronger effect = lower value.
Assay [13] can be described thus: viability of PTEN-null HCT116 cells – cell-based, HCT116 clonal line, CellTiter-Glo, pilot screen (AID 824;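 active = viability at or below 27.92% in each of two runs, the all-compound median minus 4 SD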;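 also: 0% = 20 µM Hyamine control and 100% = vehicle cell control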). The settings on record: HCT116 PTEN-deleted viability, 60 h, at 10 µM, stronger effect = lower value.
Assay [14] can be described thus: RAM pathway blockade in budding yeast – dse1pr::URA3 reporter, 5-FOA selection, pilot screen (AID 869;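 active = inhibition over a set limit, the all-compound mean plus 3 SD, in both replicate runs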;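 also: 0% = DMSO wells with no growth and 100% = 10 µM 1-NA-PP1 with full growth; RAM network block rescues cells from 5-FOA so hits raise OD615 growth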). The conditions noted are these: S. cerevisiae dse1pr::URA3 5-FOA growth, OD615, 2 d; at 10 µM; stronger effect = higher value; strain carries analog-sensitive mutant Cbk1 kinase.
Assay [15] in a line: RAM signaling pathway blockade in yeast – S. cerevisiae, Pdr1DBD-CYC8 efflux-inhibited sensitized strain, primary screen (AID 1298;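 active = RAM network inhibition above 8.4% in each of two replicates, 3 SD over the compound average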;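 also: 0% = DMSO untreated cells without growth and 100% = 10 µM 1-NA-PP1 full growth; higher means more yeast growth rescued from 5-FOA killing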). The conditions noted are these: S. cerevisiae cbk1-as DSE1-URA3 strain, 5-FOA growth OD615, 2 d; at 50 µM; stronger effect = higher value.
The mark [16] stands for this setting: H69AR cells + 2 uM doxorubicin, measured here: viability with 2 uM doxorubicin, stronger effect = lower value.
[17] abbreviates: H69AR cells, compound alone cytotoxicity.

The term viability denotes a read-out of living cells in per cent, often relative to untreated cells. A word on the inhibition: it is the drop in the measured response relative to a control, in per cent. As for `CCN(CC)C(=O)C1CCCc2c1[nH]c1ccc(Cl)cc21` (stereo not given), the viability in assay [1] was 102%; in [3] it was 102% (inactive); in [4], 67.1% (inactive); in [5], 76.6% (inactive); in assay [6] (setting [16]) it was 70.6%; in [6] (setting [17]) it was 76.6%. The viability in [12] is 66.5% (inactive); in assay [13], 60.8% (inactive). Also, the Her2 level in assay [2] was 91% (inactive). For the same compound, in [6] (H69AR cells + 2 uM doxorubicin), the differential viability (reversal) was 5.98% (inactive). In addition, the inhibition in assay [7] is 8.13% (inactive); in [8], 44% (active); in assay [14], 0.455% (inactive). Further, the growth inhibition is -16% (inactive) in assay [9] and -4.67% (inactive) in assay [10]. The viability increase in [11] is -4.93% (inactive). Also, the RAM network inhibition in assay [15] is 1.57% (inactive).

`CC1CCN(c2nc3c(c(=O)[nH]c(=O)n3C)n2CCSc2ncccn2)CC1`: the viability in assay [1] is 96.5%; in assay [3], 96.5% (inactive); in assay [4], 109% (inactive); in assay [5] it was 90.8% (inactive); in assay [6] (setting [16]) it was 90.4%; in assay [6] (setting [17]), 90.8%. Further, the viability in assay [12] and in assay [13] was 102% (inactive) each time. Further, in assay [2], the Her2 level is 97% (inactive). In addition, in assay [6] (H69AR cells + 2 uM doxorubicin), the differential viability (reversal) was 0.415% (inactive). Also, the inhibition is -4.4% (inactive) in assay [7], -5.17% (inactive) in [8] and 2.46% (inactive) in assay [14]. The growth inhibition in assay [9] is 1.06% (inactive); in assay [10], -2.73% (inactive). Besides, the viability increase in assay [11] was -0.46% (inactive). In addition, the RAM network inhibition in assay [15] is 2.81% (inactive).

For `Cc1ccccc1-n1c(Cn2c(=O)sc3ccccc32)nnc1SCC(=O)N1CCCC1`, the viability in assay [1] is 109%; in [3] it was 109% (inactive); in [4] it was 98% (inactive); in [5], 93.7% (inactive); in assay [6] (setting [16]), 81.1%; in assay [6] (setting [17]), 93.7%. Moreover, the viability in [12] is 98.6% (inactive); in assay [13] it was 104% (inactive). In addition, in assay [2], the Her2 level is 90.5% (inactive). Also, in [6] (H69AR cells + 2 uM doxorubicin), the differential viability (reversal) was 12.6% (inactive). The inhibition in [7] is -4% (inactive); in assay [8] it was 6.89% (inactive); in assay [14], -0.765% (inactive). The growth inhibition is -2.21% (inactive) in [9] and 6.39% (inactive) in assay [10]. Besides, the viability increase in assay [11] was -0.45% (inactive). For the same compound, in assay [15], the RAM network inhibition was 8.27% (inactive).

Turning to `O=P(O)(CN1CCCCCC1)CN1CCCCCC1`, the viability in assay [1] is 93%; in assay [3], 93% (inactive); in assay [4] it was 96.6% (inactive); in [5] it was 107% (inactive); in assay [6] (setting [16]) it was 99.2%; in assay [6] (setting [17]) it was 107%. For the same compound, the viability is 98.3% (inactive) in [12] and 105% (inactive) in assay [13]. In addition, the Her2 level in assay [2] was 97.5% (inactive). Besides, the differential viability (reversal) in [6] (H69AR cells + 2 uM doxorubicin) is 7.6% (inactive). Also, the inhibition in assay [7] is -2.84% (inactive); in assay [8] it was -0.82% (inactive); in [14], 0.24% (inactive). The growth inhibition was -16.8% (inactive) in [9] and -8.96% (inactive) in [10]. In addition, the viability increase in assay [11] is 1.45% (inactive). The RAM network inhibition in assay [15] was 4.85% (inactive).

For `CC1NC2(C(=O)N(Cc3ccccc3)c3ccccc32)C2C(=O)N(c3ccccc3)C(=O)C12` (stereo not given), the viability is 120% in assay [1]; 120% (inactive) in assay [3]; 95.5% (inactive) in assay [4]; 93.5% (inactive) in assay [5]; 92.9% in assay [6] (setting [16]); 93.5% in assay [6] (setting [17]). Moreover, the figures for the viability in assay [12] and in assay [13] were 97.1% (inactive) and 104% (inactive), respectively. Moreover, the Her2 level in [2] was 100% (inactive). Further, the differential viability (reversal) in [6] (H69AR cells + 2 uM doxorubicin) is 0.575% (inactive). For the same compound, the figures for the inhibition in [7], in assay [8] and in [14] were -4.13% (inactive), 1% (inactive) and 0.29% (inactive), respectively. Besides, the growth inhibition in assay [9] was -5.06% (inactive); in assay [10], -14.4% (inactive). In [11], the viability increase is 1.77% (inactive). Also, in assay [15], the RAM network inhibition is 3.53% (inactive).
